Some test systems named below: SR leukemia; RPMI-8226 leukemia; OVCAR-8 ovarian; OVCAR-5 ovarian; OVCAR-4 ovarian; SK-OV-3 ovarian; OVCAR-3 ovarian; HS 578T breast; NCI/ADR-RES ovarian; T-47D breast; BT-549 breast; MDA-MB-435 melanoma; SW-620 colon; HCT-116 colon; HCC-2998 colon; KM12 colon; IGROV1 ovarian; MCF7 breast.
Common to all, as to experiment: NCI-60 one-dose screen, 48 h (100 = growth as untreated, 0 = no growth, -100 = all killed)
Settings in all cases: 10 µM unless noted

Compounds without any hit were thinned out: in the full panel of roughly 83,000, 20% have a hit.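 Cells were grown in 96-well plates and exposed to the test compound at a single concentration for 48 hours; results are reported as percent growth, with values below 10 considered active.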 Values without a mark were called inactive. The source made the active and inactive calls.

Take `COc1ccc(-c2nnc(SCc3ccc(O)c4ncccc34)n2-c2ccccc2)cc1`: the growth in the test on SR leukemia was 34.3%; in the test on RPMI-8226 leukemia, 10.9%; with OVCAR-8 ovarian, 16.1%; with OVCAR-5 ovarian, 53.3%; with OVCAR-4 ovarian it was 13.6%; in the test on SK-OV-3 ovarian it was 12.5%. Also, the growth with OVCAR-3 ovarian is 8.67% (active); in the test with HS 578T breast it was 22.1%; with NCI/ADR-RES ovarian, 4.3% (active); in the test with T-47D breast it was 18.9%; with BT-549 breast it was 19.7%; in the test on MDA-MB-435 melanoma, 14.3%. In addition, the growth in the test on SW-620 colon was 12.7%; in the test with HCT-116 colon, 7.39% (active); in the test on HCC-2998 colon it was 31.9%; in the test on KM12 colon it was 15.6%.
Take `C/C(=C(/C)C1CC1CCN(C(=O)c1ccc([N+](=O)[O-])cc1)S(=O)(=O)c1ccc(C)cc1)C1CCCCC1` (stereo not drawn): the growth is 94.8% in the test on SR leukemia; 85.7% with RPMI-8226 leukemia; 97.6% in the test with OVCAR-8 ovarian; 101% with OVCAR-5 ovarian; 90.8% in the test with OVCAR-4 ovarian; 111% in the test on IGROV1 ovarian. Further, the growth is 96.2% with OVCAR-3 ovarian; 102% in the test on HS 578T breast; 94.3% in the test on NCI/ADR-RES ovarian; 77.3% in the test on T-47D breast; 136% in the test with BT-549 breast; 99.4% in the test on MDA-MB-435 melanoma. The growth in the test with SW-620 colon was 96.7%; with MCF7 breast, 86.9%; in the test on HCT-116 colon it was 89.9%; with HCC-2998 colon it was 112%; in the test on KM12 colon, 89.6%.
Consider `C/C=C/C=C1\C[C@H]2CO[C@H](O2)C1=O`, for which the growth with SR leukemia was 53.1%; in the test with RPMI-8226 leukemia it was 95.4%; in the test with OVCAR-8 ovarian, 99.7%; in the test on OVCAR-5 ovarian it was 103%; with OVCAR-4 ovarian, 101%; in the test with SK-OV-3 ovarian it was 103%. The growth was 107% with HS 578T breast; 98.1% in the test with NCI/ADR-RES ovarian; 98.4% in the test on T-47D breast; 127% in the test with BT-549 breast; 101% in the test with MDA-MB-435 melanoma; 69.1% with SW-620 colon. The growth in the test on MCF7 breast is 67.1%; in the test with HCT-116 colon it was 82.3%; in the test on HCC-2998 colon it was 114%; in the test on KM12 colon, 103%.
On to `CC(C)N=C(N/C(N)=N/c1nc2ccccc2s1)NC(C)C`, for which the growth is 49.5% with SR leukemia; 42.7% in the test on RPMI-8226 leukemia; 67.2% in the test with OVCAR-8 ovarian; 60.8% in the test on OVCAR-5 ovarian; 93.6% in the test on OVCAR-4 ovarian; 39.6% in the test with IGROV1 ovarian. In addition, the growth was 104% in the test on OVCAR-3 ovarian; 75.9% in the test with HS 578T breast; 63.7% in the test with NCI/ADR-RES ovarian; 58.4% in the test with T-47D breast; 70% in the test with BT-549 breast; 35.9% in the test with MDA-MB-435 melanoma. The growth in the test on SW-620 colon was 33.3%; with MCF7 breast it was 43.2%; with HCT-116 colon, 17.7%; in the test with HCC-2998 colon, 76.9%; with KM12 colon it was 65.9%.
Turning to `COc1cc([C@H]2OC[C@H]3[C@@H]2CO[C@@H]3c2ccc(O)c(OC)c2)ccc1O`, the growth in the test on SR leukemia is 67.3%; with RPMI-8226 leukemia it was 72.1%; in the test with OVCAR-8 ovarian, 84.2%; with OVCAR-5 ovarian it was 86.6%; in the test on OVCAR-4 ovarian, 96.6%; in the test on SK-OV-3 ovarian, 69%. For the same compound, the growth is 96.8% in the test on OVCAR-3 ovarian; 107% in the test with HS 578T breast; 85.7% in the test with NCI/ADR-RES ovarian; 97.2% in the test with T-47D breast; 68.5% in the test on BT-549 breast; 107% in the test with SW-620 colon. Further, the growth in the test on HCT-116 colon is 92.8%; with HCC-2998 colon, 96%; with KM12 colon it was 90.6%.
As to `NC(=S)N/N=C(/C=C/c1cn(-c2ccccc2)nc1-c1ccc(Cl)cc1)c1cc2ccccc2oc1=O`, the growth was 39.7% with SR leukemia; 41% in the test with RPMI-8226 leukemia; 31.3% in the test with OVCAR-8 ovarian; 67.3% in the test on OVCAR-5 ovarian; 39.4% in the test with OVCAR-4 ovarian; 85.2% with SK-OV-3 ovarian. Also, the growth in the test on OVCAR-3 ovarian was 14.8%; with HS 578T breast, 69.2%; in the test with NCI/ADR-RES ovarian, 25.4%; in the test on T-47D breast it was 38.7%; in the test with BT-549 breast, 87.1%; in the test on MDA-MB-435 melanoma, 55.6%. Besides, the growth in the test with SW-620 colon was 29.6%; in the test with MCF7 breast it was 29.6%; in the test with HCT-116 colon, 31.1%; with HCC-2998 colon, 66%; with KM12 colon, 36.2%.
With `Clc1ccc(-c2csc(Nc3cccc(Nc4csc(-c5ccc(Cl)cc5)n4)c3)n2)cc1`, the growth in the test on SR leukemia was 96.8%; in the test with RPMI-8226 leukemia, 86.3%; in the test on OVCAR-8 ovarian, 87.3%; in the test with OVCAR-5 ovarian, 77.5%; with OVCAR-4 ovarian, 76.5%; in the test on SK-OV-3 ovarian, 79.3%. The growth in the test with HS 578T breast is 73.4%; with NCI/ADR-RES ovarian, 79.5%; in the test with T-47D breast it was 26.8%; in the test on BT-549 breast it was 112%; in the test with MDA-MB-435 melanoma it was 88.6%; in the test with SW-620 colon, 86.6%. Further, the growth in the test with MCF7 breast is 60.7%; in the test on HCT-116 colon, 67.2%; with HCC-2998 colon, 89.3%; with KM12 colon, 67.6%.
As for `O=c1c2ccccc2nc(COc2ccccc2)n1/N=C/C=C/c1ccccc1`, the growth with SR leukemia is 85.7%; in the test on RPMI-8226 leukemia, 87.5%; with OVCAR-8 ovarian it was 100%; in the test on OVCAR-5 ovarian, 98.8%; in the test with OVCAR-4 ovarian, 90%; in the test with IGROV1 ovarian, 90.2%. For the same compound, the growth with OVCAR-3 ovarian is 103%; in the test with HS 578T breast, 94.4%; with NCI/ADR-RES ovarian it was 91.8%; in the test on T-47D breast it was 94.6%; in the test on BT-549 breast, 135%; in the test on MDA-MB-435 melanoma it was 99.8%. The growth with SW-620 colon is 91.5%; in the test with MCF7 breast, 83.8%; in the test on HCT-116 colon it was 96.5%; with HCC-2998 colon, 101%; in the test on KM12 colon, 111%.
As to `CCOC(=O)c1nn(-c2ccccc2)c(=O)c2c(N)c(C#N)c(-c3cccs3)cc12`, the growth in the test on SR leukemia was 96%; with RPMI-8226 leukemia, 74.4%; in the test on OVCAR-8 ovarian, 54.5%; with OVCAR-5 ovarian, 88.8%; with OVCAR-4 ovarian, 36.7%; with IGROV1 ovarian, 64%. For the same compound, the growth was 109% in the test with OVCAR-3 ovarian; 32.9% with HS 578T breast; 59.8% in the test on NCI/ADR-RES ovarian; 76.7% with T-47D breast; 107% in the test with BT-549 breast; 90.3% in the test with MDA-MB-435 melanoma. Besides, the growth with SW-620 colon is 79.3%; in the test on MCF7 breast it was 74.6%; in the test with HCT-116 colon, 52.8%; in the test on HCC-2998 colon it was 78.2%; in the test with KM12 colon it was 80.4%.

The record behind these values is PubChem BioAssay (NCI).
